# Measured values published in ChEMBL document CHEMBL3433997, “St. Jude Leishmania screening dataset” (2016).
# Columns and labels:
# Type in all cases: functional
# [1] = biological target: Solute carrier family 2, facilitated glucose transporter member 1 (Homo sapiens) (UniProt P11166); experiment: ST_JUDE_LEISH: Cytotoxicity at 2uM final concentration against transgenic Leishmania Mexicana promastigotes LmGLUT1 that are glucose transport deficient and complemented with the human glucose transporter GLUT1. Activity is measured by DNA content using SYBR green in vitro
# Sequence of Solute carrier family 2, facilitated glucose transporter member 1 (Homo sapiens) (P11166 whole entry): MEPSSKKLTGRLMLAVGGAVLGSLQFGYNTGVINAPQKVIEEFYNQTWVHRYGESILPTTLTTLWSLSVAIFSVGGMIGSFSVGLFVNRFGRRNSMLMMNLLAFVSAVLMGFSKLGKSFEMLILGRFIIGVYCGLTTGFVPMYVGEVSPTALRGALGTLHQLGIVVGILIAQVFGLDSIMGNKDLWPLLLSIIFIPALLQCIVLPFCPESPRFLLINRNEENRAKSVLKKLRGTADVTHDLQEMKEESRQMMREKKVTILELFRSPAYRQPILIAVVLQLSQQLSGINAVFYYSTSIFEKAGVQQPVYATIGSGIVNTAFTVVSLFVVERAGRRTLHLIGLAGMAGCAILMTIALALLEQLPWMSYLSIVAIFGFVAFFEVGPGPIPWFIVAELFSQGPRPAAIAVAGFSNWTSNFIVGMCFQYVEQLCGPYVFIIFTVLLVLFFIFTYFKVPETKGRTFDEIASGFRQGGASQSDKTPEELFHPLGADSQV
# [2] = biological target: Hexose transporter 1 (Plasmodium falciparum) (UniProt O97467); experiment: ST_JUDE_LEISH: Cytotoxicity at 2uM final concentration against transgenic Leishmania Mexicana promastigotes LmPfHT that are glucose transport deficient and complemented with the Plasmodium falciparum hexose transporter. Activity is measured by DNA content using SYBR green in vitro
# [3] = biological target: Glucose transporter (Leishmania mexicana) (UniProt O61059); experiment: ST_JUDE_LEISH: Cytotoxicity at 2uM final concentration against transgenic Leishmania Mexicana promastigotes LmGT2 that are glucose transport deficient and complemented with the L. Mexicana glucose transporter 2. Activity is measured by DNA content using SYBR green in vitro
SMILES,inhibition [1] [%],inhibition [2] [%],inhibition [3] [%]
CC(C)CNC(=O)c1cncc(-c2ccc(CNCCCc3ccccc3)cc2)c1,0.94,-0.91,-0.55
CCOc1ccc(Nc2ccc3nonc3c2S(=O)(=O)Nc2ccc(OCC)cc2)cc1,-0.07,-0.32,-0.61
Cc1cccc2nc(-c3ccc(-c4ccc(C(=O)NCCc5cn(C)cn5)cc4)s3)[nH]c12,4.34,5.34,2.6
O=c1nc2[nH]c3ccccc3n2c(=O)[nH]1,3.69,2.18,3.41
O=C(NC1CCCCN(Cc2ccccc2O)C1)c1cccc(C(F)(F)F)c1 (configuration not stated),2.43,1.72,-4.05
CCCNCc1ccc(-c2ccc(CN(CCOC)C(=O)c3ccc([N+](=O)[O-])c(C)c3)cc2)nc1,3.77,1.8,1.19
OCCN1CCN(Cc2ccc(-c3ccc(-c4nc5cc(F)ccc5[nH]4)cc3)cc2)CC1,8.49,6.23,3.78
Cc1nc2ccc(NC(=O)c3cc(S(=O)(=O)N(C)C)ccc3Cl)cc2s1,10.4,10.6,10.1
O=S(=O)(c1ccc(OCc2ccc(Cl)cc2)cc1)c1cc2c(cc1O)CCN(C1CCC1)CC2,2.05,1.15,1.15
CN(C)C(=O)n1cnc(S(=O)(=O)N(C)c2ccc(Cl)cc2)n1,5.67,6.99,4.38
O=C(Nc1ccc(Cl)c(Cl)c1)Nc1ccc2nccc(N3CCNCC3)c2c1,-0.16,0.06,0.13
O=C(Nc1ccccc1)N(Cc1ccccc1-c1cccc(CNC2CCCC2)c1)C1CCN(Cc2ccccc2)CC1,0.15,1.64,4.91
c1ccc2[nH]c(-c3ccc(-c4ccc(CN5CCN(c6ccncc6)CC5)cc4)cc3)nc2c1,21.3,15.4,6.31
Fc1ccc2nc(Nc3nc(-c4ccccn4)cs3)sc2c1,20.7,10.8,0.2
